Shown are actives, neighbours in structure and some others; about 2.6% of the full set was active somewhere.
AmpC det inh – Promiscuous and Specific Inhibitors of AmpC Beta-Lactamase (assay with detergent) | P00811 | purified AmpC, nitrocefin hydrolysis with detergent | Potency, µM (titrated, usually from 28.7 µM), for inactives: at the top dose activity change, negative = inhibition | hit rate 0.09% among 71,000; active = well fitted curve in the direction sought with a large enough effect; inconclusive = small, poorly fitted or top-dose-only effect; also: % is scaled to controls: 0 for no effect and ±100 for the full control effect
Target sequence (P00811 whole entry, looked up): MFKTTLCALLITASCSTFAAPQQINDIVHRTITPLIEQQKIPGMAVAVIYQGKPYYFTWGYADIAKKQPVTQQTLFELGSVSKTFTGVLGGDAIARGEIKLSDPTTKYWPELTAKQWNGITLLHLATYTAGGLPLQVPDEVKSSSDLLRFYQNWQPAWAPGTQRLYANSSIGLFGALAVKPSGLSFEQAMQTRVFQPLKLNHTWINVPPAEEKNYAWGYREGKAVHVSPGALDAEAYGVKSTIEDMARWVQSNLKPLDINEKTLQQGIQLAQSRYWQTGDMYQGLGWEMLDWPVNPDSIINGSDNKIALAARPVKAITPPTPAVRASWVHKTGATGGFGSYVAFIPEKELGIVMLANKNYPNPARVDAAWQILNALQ
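E. coli AmpC (5.3 nM) in 20 mM phosphate pH 7.0 with 0.01% Triton X-100, preincubated 15 min RT with compound; nitrocefin (2 uL of 800 uM stock) hydrolysis followed by 480 nm absorbance every 20 s over 4 min.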
Prx2 Sm inh – Schistosoma Mansoni Peroxiredoxins (Prx2). Schistosoma mansoni peroxiredoxin 2 (Prx2). S. mansoni Prx2 activity coupled to TGR/GSH (TGR is thioredoxin glutathione reductase), NADPH fluorescence loss, qHTS. Potency, µM. hit rate 0.07% among 65,000. AID 448, 2006
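Prx2 inhibition was measured as reduced NADPH consumption when electrons flowed from NADPH through TGR and glutathione to Prx2 and H2O2. Plates were read kinetically over 8 min; enzyme reagents were held at 4 deg C during dispensing.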
AmpC nodet inh – Promiscuous and Specific Inhibitors of AmpC Beta-Lactamase (assay without detergent); P00811; AmpC nitrocefin hydrolysis, absorbance 480 nm, no detergent; Potency, µM (titrated, usually from 28.7 µM), for inactives: top-dose activity change, negative = inhibition; hit rate 1.8% among 71,000; AID 585, 2007; also: % of control where 0% means no effect
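Enzyme, pH 7.0 phosphate. Compound titrations were pre-incubated with AmpC for 15 min at room temperature before nitrocefin (stock 800 uM) addition; product formation was recorded at 480 nm every 20 s for 4 min.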
LT uptake inh – qHTS Assay for Anthrax Lethal Toxin Internalization | Cells, anthrax lethal toxin internalization, FRET ratio (460/530) | Potency, µM (top dose mostly 40 µM), inactives show top-dose activity change, negative = inhibition, hits mostly inhibitors | hit rate 0.67% among 70,000; also: % is scaled to controls: 0 for no effect and ±100 for the full control effect; nearly all actives have a fitted effect of over 50% in size
Starred values were filed as active, the others as inactive; ? = inconclusive; / = no result given; ! = not active in a repeat; [ ] = another dose, or the depositor's remark. Unless noted, calls follow the shape of the full dose curve. Potency is read from the fitted curve at half-maximal effect.

SMILES	AmpC det inh	Prx2 Sm inh	AmpC nodet inh	LT uptake inh
CCOC(=O)C[C@@H](C(=O)OCC)[C@@H]1CCCCC1=O	/	/	/	-13%[8 µM]
Cn1nc(-c2ccc(Cl)cc2)c2cc(C(=O)NCCCN3CCOCC3)sc21	13%	>57	124%	2.5µM*
CCC1CCCCN1CCCNC(=O)CC1Oc2ccccc2NC1=O (stereo not drawn)	12%	>57	4µM*[single pt active]	-10%
O=C(c1cnccn1)N1CCC[C@@]2(CCN(Cc3cc(C(F)(F)F)cc(C(F)(F)F)c3)C2)C1	0%	>57	98%	-4%
CCOc1ccc(-n2c(Cc3cc(=O)[nH]c(=O)[nH]3)nnc2SC(C)C)cc1	24%	>57	12%	?
Cc1ccc(S(=O)(=O)N2CCN(C(=O)CSc3nc4ccccc4c(=O)[nH]3)CC2)cc1	-4%	>57	0%	-5%
CCOC(=O)CCc1c(C)nc2cc(-c3ccccc3OC)[nH]n2c1=O	9%	>57	4µM*[single pt active]	-6%
COc1ncc2nc(-c3cccs3)c(=O)n(-c3ccccc3)c2n1	1%	>57	-10%	?
O=C(CC1(O)C(=O)Nc2cc(Cl)cc(Cl)c21)c1ccccc1O (stereo not drawn)	10µM*	>57	13µM*	-5%
O=C1CCc2cc(S(=O)(=O)NC(Cc3ccccc3)C(=O)NCC3CCCO3)ccc2N1 (stereo not drawn)	13%	>57	4µM*[single pt active]	4%
O=[N+]([O-])/C=C/c1ccccc1	16%	/	-12%	4µM*
Cc1nc2c3ccccc3n(CC(=O)c3ccc(F)cc3)c(=O)n2n1	14%	>57	4µM*[single pt active]	?
c1ccc(B2OC[C@@H]3OB(c4ccccc4)O[C@H]([C@@H]4COB(c5ccccc5)O4)[C@@H]3O2)cc1	1.6µM*	>57	-44%[5.75 µM]	5%[8 µM]
O=S(=O)(NCCO)c1cc[c]([Sb](=[O])([OH])[OH])cc1	1%[5.75 µM]	>57	-11%[5.75 µM]	-4%[8 µM]
Cn1c(=O)oc2cc(S(=O)(=O)N3CCC(C(=O)NCc4cccs4)CC3)ccc21	11%	>57	3.2µM*[single pt active]	-2%
O=c1c2ccccc2sn1-c1cc(S(=O)(=O)N2CCOCC2)ccc1N1CCOCC1	-4%	>57	99%	0.16µM*
C=CC1CC=CCC1 (stereo not drawn)	10%	/	-14%	-1%
Cc1nnc(N2C(=O)C(O)=C(C(=O)c3ccco3)C2c2ccc(F)cc2)s1 (stereo not drawn)	12%	>57	4µM*[single pt active]	-5%
CCCCN(C)Cc1c(C)[nH]c2ccc(OCC)cc2c1=O	16%	>57	4µM*[single pt active]	-4%
Cn1nc(-c2ccc(Cl)cc2)c2cc(C(=O)N3CCN(C(=O)c4ccco4)CC3)sc21	13%	/	4µM*[single pt active]	-10%
Cc1ccc(-c2nc(CS(=O)CC(=O)NCCN(CC(C)C)CC(C)C)c(C)o2)cc1 (stereo not drawn)	-3%	>57	92%	-10%
O=c1n(Cc2cc3c(cc2Cl)OCO3)c(=O)n2n1CC[C@H]1/C(=N\OCc3ccccc3)[C@H]3O[C@@H]3[C@@H](O)[C@@H]12	/	/	/	-14%[8 µM]
O=S(c1ccccc1)c1ccc2nnnn2n1 (stereo not drawn)	-1%	>57	-1%	/
Cc1ccc(S(=O)(=O)Nc2ccc3nc(N)sc3c2)cc1	2%	>57	10µM*	-21%
CN1CCN(c2ncc3nc(-c4cccc(C#N)c4)c(=O)n(Cc4ccc(F)cc4)c3n2)CC1	2%	>57	143%	?
SMILES	AmpC det inh	Prx2 Sm inh	AmpC nodet inh	LT uptake inh
COc1ccc2cccc(N3CCN(CCNC(=O)c4ccc(F)cc4)CC3)c2c1	-3%	>57	50%	?
CC(C)[C@@H]1OC(=O)C=CC=CC=CC=CC=CC[C@@H](O)[C@H](C)[C@@H](O)C[C@H](O)C[C@H](O)C[C@H](O)C[C@H](O)C[C@H](O)C[C@H](O)C=C[C@@H]1C	-4%[5.75 µM]	>57	39%[5.75 µM]	0%[8 µM]
O=C(Nc1ccc(F)cc1F)N1CCN(C/C=C/c2ccccc2)CC1	11%	>57	4µM*[single pt active]	-16%
O=C(CSc1nc(-c2ccc(F)cc2)cs1)NC(=O)NCc1ccco1	0%	>57	3.2µM*	-19%
O=C(NCCN1CCN(c2ccccc2)CC1)C1CCCN(S(=O)(=O)c2cnc[nH]2)C1 (stereo not drawn)	10%	>57	2.5µM*[single pt active]	-7%
Cc1ccc(NC(=O)NCCN2C(=O)C3C4C=CC(C4)C3C2=O)cc1 (stereo not drawn)	10%	>57	4µM*[single pt active]	3%
CCC(C)c1ccc2oc(-c3ccc(NC(=O)c4ncn[nH]4)cc3)nc2c1 (stereo not drawn)	-5%	>57	13µM*[single pt active]	?
Brc1ccc(Oc2ccc(Br)cc2Br)c(Br)c1	13%	/	13µM*	?
COc1ccc(Oc2ncc3nc(-c4cn(C)c5ccccc45)c(=O)n(C)c3n2)cc1	0%	>57	6%	?
CC(C)(C)OC(=O)N[C@@H](Cc1ccccc1)c1nnc(SCC(=O)O)o1	12%	>57	-4%	?
O=C1OC(NC(=O)c2ccccc2)C(n2cc(CO)nn2)=C1Cl (stereo not drawn)	-4%	>57	-8%	13µM*
CC(C)(C)OC(=O)N[C@@H](Cc1ccccc1)c1nnc(S(=O)(=O)Cc2cccc(F)c2)o1	5µM*	>57	4µM*	10µM*
Cn1c(C(=O)NCCN2CCOCC2)cc2c(=O)n(C)c3ccccc3c21	10%	>57	106%	-18%
O=C(CSc1nc2ccccc2s1)c1sc2sc3ccccc3[n+]2c1O	-7%[5.75 µM]	>57	4µM*[single pt active]	?
CC(C)CNC(=O)c1noc2c1CCCC2	4%	>57	4µM*[single pt active]	-8%
Cc1ccc2c(c1)c(-c1ccccc1)nc1nncn12	14%	>57	2.5µM*[single pt active]	?
CCN1CCN(C(=O)C(NS(=O)(=O)c2ccc3nc(C)sc3c2)C(C)C)CC1 (stereo not drawn)	9%	>57	13%	0%
CCn1c2ccccc2c2cc(NC(=O)C3CCN(S(=O)(=O)c4cccs4)CC3)ccc21	-1%	>57	13µM*	-28%
CN(Cc1ccco1)c1cc(-c2ccoc2)ncn1	1%	>57	18%	-14%
OC(CNCc1ccco1)Cn1c2ccccc2c2ccccc21 (stereo not drawn)	-6%	>57	40%	-6%
N#Cc1cccc(-c2nccc(NCc3ccccc3)n2)c1	10%	>57	19%	-8%
Cc1noc(C)c1S(=O)(=O)N(CC(=O)N1CCc2ccccc21)c1ccc(C(C)C)cc1	14%	>57	4µM*[single pt active]	-10%
COc1cccc(OC)c1C(=O)Nc1c(C)n(C)n(-c2ccccc2)c1=O	1%	>57	4%	-10%
CCCCOCCOCCSC#N	8%	/	6%	-3%
CC(C)N(Cc1nc(-c2ccccc2)no1)S(=O)(=O)c1ccccc1	3%	>57	4µM*[single pt active]	?
Cn1c(C(=O)N2CCN(c3ccc(F)cc3)CC2)cc2c(=O)n(C)c3ccccc3c21	10%	>57	10%	-2%

Assay outcomes as filed in PubChem BioAssay.
